Data published in PubChem BioAssay (Tox21).
Unmarked numbers belong to inactive results. Inconclusive results are not listed. A call without a number means that no potency is given here. Active and inactive are the calls of the source. Unless noted, calls come from the whole dose curve; as a rule, active = well fitted curve in the direction sought with a large enough effect in the repeat runs; inconclusive = weak or mixed curves; inactive = no such curve, though single readings can be large; an effect the other way counts as inactive or inconclusive.

What was measured:
[1] = qHTS assay to test for compound auto fluorescence at 535 nm (green) in HEK293 cells (AID 720680)
[2] = qHTS assay to test for compound auto fluorescence at 460 nm (blue) in HEK293 cell free culture (AID 720681)
Method in brief: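 Blue fluorescence (Ex 405/Em 460 nm, triamterene-equivalent) was read immediately after pin transfer of compound or DMSO into medium (DMEM, 10% FBS) without cells.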

[3] = qHTS assay to test for compound auto fluorescence at 535 nm (green) in HEK293 cell free culture (AID 720682)
Method in brief: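 Measurement is a direct plate read of green fluorescence (485 nm in, 535 nm out) after compound addition to serum-supplemented DMEM lacking cells, with fluorescein used to express intensities.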

[4] = qHTS assay to test for compound auto fluorescence at 590 nm (red) in HEK293 cell free culture (AID 720683)
Method in brief: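 Red-channel autofluorescence of compounds in culture medium (DMEM, 10% FBS), no cells, measured at 540/590 nm. Rose Bengal sodium is the reference fluorophore for equivalence.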

[5] = qHTS assay to test for compound auto fluorescence at 590 nm (red) in HepG2 cell free culture (AID 720684)
Method in brief: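 Steps: dispense MEM/10% FBS medium, no cells; pin compound or DMSO vehicle; read red channel, Ex/Em 540/590 nm. Output given as Rose Bengal sodium equivalents.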

[6] = qHTS assay to test for compound auto fluorescence at 460 nm (blue) in HepG2 cell free culture (AID 720685)
Method in brief: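 Compound (23 nL) or DMSO pinned into cell-free MEM with 10% FBS; blue fluorescence read at 405/460 nm excitation/emission, expressed as auto-fluorescence equivalency to triamterene.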

[7] = qHTS assay to test for compound auto fluorescence at 535 nm (green) in HepG2 cell free culture (AID 720686)
[8] = qHTS assay to test for compound auto fluorescence at 460 nm (blue) in HepG2 cells (AID 720687)
Method in brief: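 Blue-channel autofluorescence (Ex/Em 405/460 nm, triamterene-equivalent) was measured after 1 hr compound exposure at 37 C, 5% CO2. Cells were HepG2, plated overnight at 37 C in MEM plus 10% FBS.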

[9] = qHTS assay to identify small molecule antagonists of the glucocorticoid receptor (GR) signaling pathway - cell viability counter screen (AID 720693); note: nearly all actives have a fitted effect of over 55% in size
[10] = qHTS assay for identifying genotoxic compounds that show differential cytotoxicity against isogenic chicken DT40 cell lines with known DNA damage response pathways - wild type cell line (AID 743012); note: nearly all actives have a fitted effect of over 60% in size; note: potency is the fitted concentration of half-maximal effect
Method in brief: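 First, wild type DT40 cells were plated at 300 per well and equilibrated about 0.5 h at 37 C/5% CO2. Next, compounds in DMSO were added and exposure lasted 40 h. Finally, CellTiter-Glo was added for 30 min at room temperature and luminescence recorded.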

[11] = qHTS assay for identifying genotoxic compounds that show differential cytotoxicity against isogenic chicken DT40 cell lines with known DNA damage response pathways - Rev3 mutant cell line (AID 743014); note: nearly all actives have a fitted effect of over 55% in size; note: potency is the fitted concentration of half-maximal effect
[12] = qHTS assay for identifying genotoxic compounds that show differential cytotoxicity against isogenic chicken DT40 cell lines with known DNA damage response pathways - Rad54/Ku70 mutant cell line (AID 743015); note: nearly all actives have a fitted effect of over 60% in size; note: potency is the fitted concentration of half-maximal effect
[13] = qHTS assay to identify small molecule antagonists of the androgen receptor (AR) signaling pathway - cell viability counter screen (AID 743033; note: nearly all actives have a fitted effect of over 45% in size)
[14] = molecular target: Androgen receptor (Homo sapiens) (UniProt P10275); assay: qHTS assay to identify small molecule antagonists of the androgen receptor (AR) signaling pathway (AID 743035; active = well fitted inhibition curve with a large enough effect in the signal ratio in the repeat runs, not every such curve was filed as active; the % refers to the signal ratio; note: potency is the fitted concentration of half-maximal effect)
Method in brief: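 Beta-lactamase FRET read (2 h RT incubation with LiveBLAzer B/G) following 16 h of compound plus R1881 treatment of AR-UAS-bla HEK293 cells, which had been pre-incubated 4 h at 37C.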

[15] = molecular target: Androgen receptor (Homo sapiens) (UniProt P10275); assay: qHTS assay to identify small molecule agonists of the androgen receptor (AR) signaling pathway (AID 743036; active = well fitted activation curve with a large enough effect in the signal ratio in the repeat runs, with a control signal flat, not every such curve was filed as active; the % refers to the signal ratio)
Method in brief: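 Beta-lactamase under UAS control, stably integrated in HEK293 GripTite cells, reports receptor activation. After 16 h compound treatment, cells received FRET substrate for 2 h at room temperature before fluorescence reading.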

[16] = molecular target: Androgen receptor (Homo sapiens) (UniProt P10275); assay: qHTS assay to identify small molecule agonists of the androgen receptor (AR) signaling pathway using the MDA cell line (AID 743040; note: nearly all actives have a fitted effect of over 20% in size)
Method in brief: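 Cells plated, 5 h at 37C/0% CO2; compound or DMSO pinned; 16 h at 37C; ONE-Glo added; luminescence measured after 30 min at room temperature. Reporter line: MDA-kb2 with MMTV-luciferase responsive to AR and GR.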

[17] = qHTS assay to identify small molecule antagonists of the androgen receptor (AR) signaling pathway using the MDA cell line - cell viability counter screen (AID 743041; note: nearly all actives have a fitted effect of over 45% in size)
Method in brief: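 Cells were plated at 3,000 per well and left 5 h. Compounds in DMSO were then pinned in, followed by R1881. After 16 h at 37C, CellTiter-Fluor fluorescence gave viability.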

[18] = molecular target: Androgen receptor (Homo sapiens) (UniProt P10275); assay: qHTS assay to identify small molecule antagonists of the androgen receptor (AR) signaling pathway using the MDA cell line (AID 743042; note: nearly all actives have a fitted effect of over 55% in size)
Method in brief: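 Antagonist mode: compounds plus R1881 agonist added to MDA-kb2 AR-luc cells, incubated 16 h at 37C. Luciferase reporter luminescence quantified, with multiplexed CellTiter-Fluor readout for cell viability.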

[19] = molecular target: Glucocorticoid receptor (Homo sapiens) (UniProt P04150); assay: qHTS assay to identify small molecule antagonists of the glucocorticoid receptor (GR) signaling pathway (AID 720692; active = well fitted inhibition curve with a large enough effect in the signal ratio in the repeat runs, not every such curve was filed as active; the % refers to the signal ratio; note: potency is the fitted concentration of half-maximal effect)
Method in brief: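 Inhibition of glucocorticoid signalling is measured in HeLa cells with a GRE-controlled beta-lactamase reporter; cells are co-treated with compound and 5 nM dexamethasone (final) for 18 h before FRET substrate readout.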

[20] = molecular target: Glucocorticoid receptor (Homo sapiens) (UniProt P04150); assay: qHTS assay to identify small molecule agonists of the glucocorticoid receptor (GR) signaling pathway (AID 720691; active = well fitted activation curve with a large enough effect in the signal ratio in the repeat runs, not every such curve was filed as active; the % refers to the signal ratio)
Method in brief: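 qHTS in GR-bla HeLa cells: 4 h settling at 37 C/5% CO2, 18 h compound incubation at 37 C, 2 h LiveBLAzer B/G FRET substrate at room temperature, fluorescence intensity measured.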

Sequence of Glucocorticoid receptor (Homo sapiens) (P04150 whole entry, looked up): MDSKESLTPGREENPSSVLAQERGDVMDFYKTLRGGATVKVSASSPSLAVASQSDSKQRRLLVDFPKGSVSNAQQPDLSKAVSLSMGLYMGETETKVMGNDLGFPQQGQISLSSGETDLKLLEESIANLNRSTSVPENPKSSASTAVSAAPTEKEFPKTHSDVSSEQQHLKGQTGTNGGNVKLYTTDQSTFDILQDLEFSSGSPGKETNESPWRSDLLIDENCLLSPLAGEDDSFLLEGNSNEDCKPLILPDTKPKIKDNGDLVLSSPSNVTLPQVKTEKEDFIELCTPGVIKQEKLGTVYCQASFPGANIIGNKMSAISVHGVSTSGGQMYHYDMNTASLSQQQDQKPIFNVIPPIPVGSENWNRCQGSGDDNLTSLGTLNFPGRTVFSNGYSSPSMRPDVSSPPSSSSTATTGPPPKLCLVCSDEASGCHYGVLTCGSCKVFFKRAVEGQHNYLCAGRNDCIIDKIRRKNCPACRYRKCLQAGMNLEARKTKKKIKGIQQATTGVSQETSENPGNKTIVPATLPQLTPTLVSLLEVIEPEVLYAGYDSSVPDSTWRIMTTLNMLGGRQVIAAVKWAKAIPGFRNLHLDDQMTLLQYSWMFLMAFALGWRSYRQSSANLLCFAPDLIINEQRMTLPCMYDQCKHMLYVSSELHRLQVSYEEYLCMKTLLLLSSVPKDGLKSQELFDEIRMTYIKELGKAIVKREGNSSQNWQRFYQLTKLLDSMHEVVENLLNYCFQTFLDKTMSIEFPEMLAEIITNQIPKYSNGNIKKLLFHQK
Sequence of Androgen receptor (Homo sapiens) (P10275 whole entry, looked up): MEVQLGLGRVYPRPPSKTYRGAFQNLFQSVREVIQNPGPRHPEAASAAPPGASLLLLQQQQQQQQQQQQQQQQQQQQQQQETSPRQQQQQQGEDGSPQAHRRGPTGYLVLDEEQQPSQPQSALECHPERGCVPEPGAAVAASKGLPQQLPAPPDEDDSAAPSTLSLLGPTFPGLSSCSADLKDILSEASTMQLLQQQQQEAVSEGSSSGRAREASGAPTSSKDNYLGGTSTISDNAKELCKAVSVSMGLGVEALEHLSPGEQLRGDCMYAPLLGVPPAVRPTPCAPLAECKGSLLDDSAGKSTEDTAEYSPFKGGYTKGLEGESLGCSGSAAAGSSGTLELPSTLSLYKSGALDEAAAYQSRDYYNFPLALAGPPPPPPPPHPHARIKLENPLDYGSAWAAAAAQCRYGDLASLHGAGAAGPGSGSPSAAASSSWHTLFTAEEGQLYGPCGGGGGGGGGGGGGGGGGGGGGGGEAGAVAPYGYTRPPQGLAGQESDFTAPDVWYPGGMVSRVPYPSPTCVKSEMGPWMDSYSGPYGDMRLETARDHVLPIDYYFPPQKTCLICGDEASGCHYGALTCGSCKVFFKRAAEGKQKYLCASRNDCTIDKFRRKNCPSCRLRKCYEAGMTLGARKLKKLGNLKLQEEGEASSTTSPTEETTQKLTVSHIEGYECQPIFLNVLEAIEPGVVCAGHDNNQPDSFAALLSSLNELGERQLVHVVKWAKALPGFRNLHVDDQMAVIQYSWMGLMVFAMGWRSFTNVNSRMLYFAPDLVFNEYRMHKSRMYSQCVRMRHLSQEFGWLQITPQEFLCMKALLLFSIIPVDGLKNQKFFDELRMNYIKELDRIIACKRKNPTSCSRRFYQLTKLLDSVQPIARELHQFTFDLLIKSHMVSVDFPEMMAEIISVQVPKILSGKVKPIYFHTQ

O=C(Nc1ccccc1)c1cc([N+](=O)[O-])ccc1Cl
outcome [1]: inactive
Potency [2]: inactive
outcome [3]: inactive
outcome [4]: inactive
outcome [5]: inactive
outcome [6]: inactive
outcome [7]: inactive
outcome [8]: inactive
Potency [9]: inactive
Potency [10]: 68.6 µM (active)
Potency [11]: 68.6 µM (active)
Potency [12]: 68.6 µM (active)
Potency [13]: inactive
Potency [14]: 24.5 µM (active)
outcome [15]: inactive
outcome [16]: inactive
Potency [17]: inactive
Potency [18]: inactive

CC(C(=O)O)c1ccc2c(c1)Cc1cccnc1O2 (stereo not drawn)
outcome [1]: inactive
Potency [2]: inactive
outcome [3]: inactive
outcome [4]: inactive
outcome [5]: inactive
outcome [6]: inactive
outcome [7]: inactive
outcome [8]: inactive
Potency [19]: inactive
Potency [9]: inactive
Potency [10]: inactive
Potency [11]: inactive
Potency [12]: inactive
Potency [13]: inactive
outcome [16]: inactive
Potency [18]: inactive

C/C(=C\C(C)CC(C)CC(C)C)C1CC(=O)OC1=O (stereo not drawn)
outcome [1]: inactive
Potency [2]: inactive
outcome [3]: inactive
outcome [4]: inactive
outcome [5]: inactive
outcome [6]: inactive
outcome [7]: inactive
outcome [8]: inactive
Potency [19]: 24.6 µM (active)
Potency [9]: inactive
Potency [11]: inactive
Potency [12]: inactive
Potency [13]: inactive

CC/C=C/CCO
outcome [1]: inactive
Potency [2]: inactive
outcome [3]: inactive
outcome [4]: inactive
outcome [5]: inactive
outcome [6]: inactive
outcome [7]: inactive
outcome [8]: inactive
Potency [20]: inactive
Potency [9]: inactive
Potency [10]: inactive
Potency [12]: inactive
Potency [13]: inactive

CCOc1cc(OCC)c(C(C)=O)cc1OCC
outcome [1]: inactive
Potency [2]: inactive
outcome [3]: inactive
outcome [4]: inactive
outcome [5]: inactive
outcome [6]: inactive
outcome [7]: inactive
outcome [8]: inactive
Potency [20]: inactive
Potency [9]: inactive
Potency [11]: 60 µM (active)
Potency [13]: inactive
Potency [14]: inactive
outcome [15]: inactive
outcome [16]: inactive
Potency [17]: inactive
Potency [18]: inactive

Nc1cccc2c(=O)[nH][nH]c(=O)c12
outcome [1]: inactive
Potency [2]: inactive
outcome [3]: inactive
outcome [4]: inactive
outcome [5]: inactive
outcome [6]: inactive
outcome [7]: inactive
outcome [8]: inactive
Potency [19]: inactive
Potency [9]: inactive
Potency [10]: inactive
Potency [11]: inactive
Potency [12]: inactive
Potency [13]: inactive
Potency [17]: inactive

CC1(C)CC(=O)CC(C)(C)N1
outcome [1]: inactive
Potency [2]: inactive
outcome [3]: inactive
outcome [4]: inactive
outcome [5]: inactive
outcome [6]: inactive
outcome [7]: inactive
outcome [8]: inactive
Potency [19]: inactive
Potency [9]: inactive
Potency [11]: inactive
Potency [12]: inactive
Potency [13]: inactive
Potency [17]: inactive

Cc1cc(SC2=C(O)C[C@@](CCc3ccc(N)cc3)(C(C)C)OC2=O)c(C(C)(C)C)cc1CO
outcome [1]: inactive
Potency [2]: inactive
outcome [3]: inactive
outcome [4]: inactive
outcome [5]: inactive
outcome [6]: inactive
outcome [7]: inactive
outcome [8]: inactive
Potency [19]: 54.9 µM (active)
Potency [9]: inactive
Potency [10]: inactive
Potency [11]: inactive
Potency [12]: inactive
Potency [13]: inactive
Potency [14]: inactive
outcome [16]: inactive
Potency [18]: inactive

CC(=O)Oc1cccc2c1C(=O)c1c(OC(C)=O)cc(C(=O)O)cc1C2=O
outcome [1]: inactive
Potency [2]: inactive
outcome [3]: inactive
outcome [4]: inactive
outcome [5]: inactive
outcome [6]: inactive
outcome [7]: inactive
outcome [8]: inactive
Potency [9]: inactive
Potency [10]: inactive
Potency [11]: inactive
Potency [12]: inactive
Potency [13]: inactive
outcome [16]: inactive
Potency [18]: inactive
